The supplement of paper PMC4723716
Over roughly 3,600 compounds, “viability index relative to DMSO control” has its median near 0.81; the lowest 2% begin near 0.13. This is one part of a sample in which the lowest values are shown more often than they occur.

Test system: Plasmodium falciparum NF54 stage V gametocytes
Assay: viability index relative to DMSO control (fraction); higher = less gametocyte killing
Conditions: 1.25 µM, incubation time: 72 h
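Note: Saponin-lysis sexual stage assay in serum-free medium: MitoTracker Red CMXRos staining plus saponin, high-content imaging, particle count per well divided by plate mean of DMSO wells.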

**Q.** For O=[N+]([O-])c1ccc(N2CCN(C(=S)Nc3ccccc3)CC2)cc1, which viability index is on record?
**A.** 0.967

**Q.** How did the viability index turn out when C(=NNc1nc2ccccc2[nH]1)c1c[nH]c2ccccc12 was run?
**A.** 0.558

**Q.** Cc1cc2nc(NC(=N)N)nc(C)c2cc1C was tested. Which viability index did it give?
**A.** 0.718

**Q.** Which viability index does the source give for CC(C)NCC(O)Cn1c2ccc(Cl)cc2c2cc(Cl)ccc21 (configuration not stated) here?
**A.** 0.419

**Q.** Which viability index does the source give for CC(Cc1ccsc1)Nc1nc2nonc2nc1N(C)C (configuration not stated) here?
**A.** 0.853

**Q.** c1ccc2c(c1)ccc1cc3cccc[n+]3cc12 was tested. Which viability index did it give?
**A.** 0.0821

**Q.** How did the viability index turn out when Cc1ccc(OCCCCN2CCOCC2)c([N+](=O)[O-])c1 was run?
**A.** 0.798

**Q.** With COc1cc2c(cc1OC)C(COc1ccc(F)cc1)N(C(=O)c1ccc(OC(C)C)cc1)CC2 (configuration not stated) as the molecule, how does the viability index read?
**A.** 0.66

**Q.** Which viability index does the source give for Cc1cc(C)nc(Nc2nc(C)c3cc(C)c(C)cc3n2)n1 here?
**A.** 0.196

**Q.** With O=C1C=C(Nc2cccc(C(F)(F)F)c2)C(=O)c2ccccc21 as the molecule, how does the viability index read?
**A.** 0.0673

**Q.** For O=C(Cc1ccc(Cl)cc1)NNS(=O)(=O)c1ccc([N+](=O)[O-])cc1, which viability index is on record?
**A.** 0.939

**Q.** For Cc1n(C)c2ccccc2[n+]1CC(=O)c1ccccc1, which viability index is on record?
**A.** 0.785

**Q.** COc1cccc(C(=O)NC(c2ccc(Cl)cc2)c2cc(Cl)c3cccnc3c2O)c1 (configuration not stated) was tested. Which viability index did it give?
**A.** 0.523

**Q.** Cc1ccc2c(c1)C(C)(c1ccc(Cl)cc1)CC(C)(C)N2C(=O)COc1ccc2ccccc2c1 (configuration not stated) was tested. Which viability index did it give?
**A.** 0.826

**Q.** With CC(=O)N(C1=C(N2CCCCC2)C(=O)c2ccccc2C1=O)c1cccc(Cl)c1 as the molecule, how does the viability index read?
**A.** 0.144

**Q.** Which viability index does the source give for O=C(CN1CCN(C(=O)c2ccccc2)CC1)Nc1ccc(-c2nc3cc(NC(=O)CN4CCN(C(=O)c5ccccc5)CC4)ccc3o2)cc1 here?
**A.** 0.951

**Q.** With CC(=O)N(C1=C(N2CCOCC2)C(=O)c2ccccc2C1=O)c1ccc(Cl)c(Cl)c1 as the molecule, how does the viability index read?
**A.** 0.351

**Q.** For O=C(Nc1ccc2oc(-c3ccc(I)cc3)nc2c1)c1ccc([N+](=O)[O-])o1, which viability index is on record?
**A.** 0.0302

**Q.** Which viability index does the source give for S=C(NN=Cc1ccccn1)NC1CC2CC1C1C=CCC21 (configuration not stated) here?
**A.** 0.397

**Q.** CCCn1nc(Oc2nc(NCC)cc(OC)n2)ccc1=O was tested. Which viability index did it give?
**A.** 0.859

**Q.** How did the viability index turn out when CCCNC1=C(N(C(C)=O)c2ccc(C)cc2)C(=O)c2ccccc2C1=O was run?
**A.** 0.0531

**Q.** How did the viability index turn out when O=C(Nc1ccc(-c2nc3ccccc3[nH]2)cc1)c1ccc(Cl)c(Cl)c1 was run?
**A.** 1.03

**Q.** O=C(C[n+]1cc(-c2ccc(F)cc2)n2c1CCC2)Nc1ccc(Cl)cc1 was tested. Which viability index did it give?
**A.** 1.44

**Q.** With O=[N+]([O-])c1cccc(Cl)c1N1CCN(S(=O)(=O)Cc2ccccc2)CC1 as the molecule, how does the viability index read?
**A.** 1

**Q.** COc1ccc2nc(Nc3nc(-c4ccccn4)cs3)sc2c1 was tested. Which viability index did it give?
**A.** 0.331

**Q.** CCC(=O)NC(c1cccc([N+](=O)[O-])c1)c1ccc2cccnc2c1O (configuration not stated) was tested. Which viability index did it give?
**A.** 1.12

**Q.** Which viability index does the source give for O=C(Nc1ccc(-c2nnc(-c3ccc(NC(=O)c4ccccc4[N+](=O)[O-])cc3)o2)cc1)c1ccccc1[N+](=O)[O-] here?
**A.** 0.756

**Q.** For CC(=O)N(C1=C(N2CCCC2)C(=O)c2ccccc2C1=O)c1ccc(F)c(F)c1, which viability index is on record?
**A.** 0.743

**Q.** Which viability index does the source give for COc1ccc(S(=O)(=O)N=C2C=C(Nc3ccccc3)C(=O)c3ccccc32)cc1 here?
**A.** 0.232

**Q.** CCOc1ccc(CCN2C(=S)N(c3cccc(C(F)(F)F)c3)C(=O)C2CC(=O)Nc2ccc(C(=O)OC)cc2)cc1OCC (configuration not stated) was tested. Which viability index did it give?
**A.** 0.582

**Q.** CCOC(=O)c1ccc(N(C(=O)Cc2c[nH]c3ccccc23)C(C(=O)NC2CCCCC2)c2cccnc2)cc1 (configuration not stated) was tested. Which viability index did it give?
**A.** 0.513

**Q.** For COc1cncc(-c2cncc(-c3ccc(Oc4ccccc4)cc3)n2)c1, which viability index is on record?
**A.** 0.899

**Q.** Which viability index does the source give for Cc1ccc(CN2C(=O)C(O)(CC(=O)c3ccccc3)c3ccccc32)cc1 (configuration not stated) here?
**A.** 0.914

**Q.** Which viability index does the source give for O=C(Nc1nc(-c2ccccn2)cs1)c1ccc(Oc2ccc(C(=O)Nc3nc(-c4ccccn4)cs3)cc2)cc1 here?
**A.** 0.00826

**Q.** Which viability index does the source give for Cc1cccc(-c2nc3cc(NC(=O)c4ccc([N+](=O)[O-])o4)ccc3o2)c1 here?
**A.** 0.0679

**Q.** For Cc1ccc(NC(=O)c2ccc(NCCCN3CCCCCC3)c([N+](=O)[O-])c2)cc1F, which viability index is on record?
**A.** 1.51

**Q.** Which viability index does the source give for COc1cc2c(-c3cc(Br)ccc3O)nc3c(c(Cc4ccccc4)nn3-c3ccccc3)c2cc1OC here?
**A.** 0.595

**Q.** With COc1ccccc1/C=C/CN1CCN(c2ccccn2)CC1 as the molecule, how does the viability index read?
**A.** 1.15

**Q.** With COC1=C(Nc2cccc(C(F)(F)F)c2)C(=O)c2ccccc2C1=O as the molecule, how does the viability index read?
**A.** 0.606

**Q.** For COC(=O)c1c(NC(=O)c2ccc(S(=O)(=O)N3CCOCC3)cc2)sc2c1CCN(C(C)=O)C2, which viability index is on record?
**A.** 0.76

**Q.** For CC(=O)N(C1=C(N2CCCC2)C(=O)c2ccccc2C1=O)c1ccc(F)cc1, which viability index is on record?
**A.** 1

**Q.** How did the viability index turn out when CCN(CC)S(=O)(=O)c1ccc2[nH]cc(C(=O)NCCCN3CCN(c4ccc(OC)cc4)CC3)c(=O)c2c1 was run?
**A.** 1.14

**Q.** Which viability index does the source give for O=C(CC1OC(=O)c2ccccc21)c1ccc(Cl)cc1 (configuration not stated) here?
**A.** 0.496

**Q.** For CCN1C(=Cc2cccc[n+]2C)C=Cc2ccccc21, which viability index is on record?
**A.** 1.01

**Q.** How did the viability index turn out when C1=C(c2ccccc2)CCN(c2ncnc3c2nc2n3CCCCC2)C1 was run?
**A.** 0.916

**Q.** With O=C(CCCCCN1C(=O)c2cccc3cccc(c23)C1=O)NO as the molecule, how does the viability index read?
**A.** 0.853

**Q.** CCCCNC(=O)c1nn(-c2ccc(OC)cc2)c(=O)c2ccccc12 was tested. Which viability index did it give?
**A.** 0.946

**Q.** With Cc1nc2ncccn2c1-c1csc(Nc2ccccn2)n1 as the molecule, how does the viability index read?
**A.** 1.06

**Q.** For CCN(CC)S(=O)(=O)c1cc(C(=O)O)ccc1Cl, which viability index is on record?
**A.** 0.971

**Q.** For CCOc1ccc2nc(C)cc(Nc3ccc(C)c(Cl)c3)c2c1, which viability index is on record?
**A.** 0.852

**Q.** How did the viability index turn out when CCCNC1=C(N(C(C)=O)c2cccc(F)c2)C(=O)c2ccccc2C1=O was run?
**A.** 0.0245

**Q.** With CC(=O)N(Cc1ccc(F)cc1)C1=C(NCCc2ccccc2)C(=O)c2ccccc2C1=O as the molecule, how does the viability index read?
**A.** 0.0184

**Q.** For COc1ccc(-c2cnnc(NN=Cc3ccc([N+](=O)[O-])o3)n2)cc1, which viability index is on record?
**A.** 0.0154

**Q.** NC12CC3CC(C1)CC(SSC14CC5CC(CC(N)(C5)C1)C4)(C3)C2 was tested. Which viability index did it give?
**A.** 0.11

**Q.** CC(C)(C)CC(C)(C)c1ccc(O)c(CN2CCN(CCC#N)CC2)c1 was tested. Which viability index did it give?
**A.** 0.735

**Q.** CCOC(=O)c1c(NC(=O)Cc2ccc([N+](=O)[O-])cc2)sc2c1CCCC2 was tested. Which viability index did it give?
**A.** 1.02

**Q.** For Cc1cccc(NC(=O)C2C3C=CC4(O3)C2C(=O)N(CC2COc3ccccc3O2)C4C(=O)NC2CCCC(C)C2C)c1 (configuration not stated), which viability index is on record?
**A.** 1.33
